# HP1b chromo inh – HP1-beta chromodomain-methylated histone interaction inhibition; Potency, µM (top dose mostly 114 µM), without a hit: at the highest dose activity change, negative = inhibition, actives largely listed as inhibitors; P83916; AlphaScreen HP1-beta / biotin-H3K9me3 peptide binding; 390,000 tested, 0.56% active; also: nearly all actives have a fitted effect of over 70% in size
#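 Compound inhibition of the preformed complex between 50 nM HP1-beta and 50 nM biotinylated H3K9me3 peptide was read by AlphaScreen. Buffer was PBS pH 7.4 with 0.01% Tween-20. Incubations ran 30 min at room temperature, with 10 ug/mL donor/acceptor beads.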
# BAZ2B inh – BAZ2B (human) inhibition | Q9UIF8 | AlphaScreen BAZ2B-H3K14Ac peptide displacement | Potency, µM (top dose mostly 114 µM), for inactives: top-dose activity change, negative = inhibition, most hits filed as inhibitors | 360,000 tested, 4.4% active | AID 504333; also: % is scaled to controls: 0 for no effect and ±100 for the full control effect; nearly all actives have a fitted effect of over 60% in size
# Target sequence (Q9UIF8 whole entry, looked up): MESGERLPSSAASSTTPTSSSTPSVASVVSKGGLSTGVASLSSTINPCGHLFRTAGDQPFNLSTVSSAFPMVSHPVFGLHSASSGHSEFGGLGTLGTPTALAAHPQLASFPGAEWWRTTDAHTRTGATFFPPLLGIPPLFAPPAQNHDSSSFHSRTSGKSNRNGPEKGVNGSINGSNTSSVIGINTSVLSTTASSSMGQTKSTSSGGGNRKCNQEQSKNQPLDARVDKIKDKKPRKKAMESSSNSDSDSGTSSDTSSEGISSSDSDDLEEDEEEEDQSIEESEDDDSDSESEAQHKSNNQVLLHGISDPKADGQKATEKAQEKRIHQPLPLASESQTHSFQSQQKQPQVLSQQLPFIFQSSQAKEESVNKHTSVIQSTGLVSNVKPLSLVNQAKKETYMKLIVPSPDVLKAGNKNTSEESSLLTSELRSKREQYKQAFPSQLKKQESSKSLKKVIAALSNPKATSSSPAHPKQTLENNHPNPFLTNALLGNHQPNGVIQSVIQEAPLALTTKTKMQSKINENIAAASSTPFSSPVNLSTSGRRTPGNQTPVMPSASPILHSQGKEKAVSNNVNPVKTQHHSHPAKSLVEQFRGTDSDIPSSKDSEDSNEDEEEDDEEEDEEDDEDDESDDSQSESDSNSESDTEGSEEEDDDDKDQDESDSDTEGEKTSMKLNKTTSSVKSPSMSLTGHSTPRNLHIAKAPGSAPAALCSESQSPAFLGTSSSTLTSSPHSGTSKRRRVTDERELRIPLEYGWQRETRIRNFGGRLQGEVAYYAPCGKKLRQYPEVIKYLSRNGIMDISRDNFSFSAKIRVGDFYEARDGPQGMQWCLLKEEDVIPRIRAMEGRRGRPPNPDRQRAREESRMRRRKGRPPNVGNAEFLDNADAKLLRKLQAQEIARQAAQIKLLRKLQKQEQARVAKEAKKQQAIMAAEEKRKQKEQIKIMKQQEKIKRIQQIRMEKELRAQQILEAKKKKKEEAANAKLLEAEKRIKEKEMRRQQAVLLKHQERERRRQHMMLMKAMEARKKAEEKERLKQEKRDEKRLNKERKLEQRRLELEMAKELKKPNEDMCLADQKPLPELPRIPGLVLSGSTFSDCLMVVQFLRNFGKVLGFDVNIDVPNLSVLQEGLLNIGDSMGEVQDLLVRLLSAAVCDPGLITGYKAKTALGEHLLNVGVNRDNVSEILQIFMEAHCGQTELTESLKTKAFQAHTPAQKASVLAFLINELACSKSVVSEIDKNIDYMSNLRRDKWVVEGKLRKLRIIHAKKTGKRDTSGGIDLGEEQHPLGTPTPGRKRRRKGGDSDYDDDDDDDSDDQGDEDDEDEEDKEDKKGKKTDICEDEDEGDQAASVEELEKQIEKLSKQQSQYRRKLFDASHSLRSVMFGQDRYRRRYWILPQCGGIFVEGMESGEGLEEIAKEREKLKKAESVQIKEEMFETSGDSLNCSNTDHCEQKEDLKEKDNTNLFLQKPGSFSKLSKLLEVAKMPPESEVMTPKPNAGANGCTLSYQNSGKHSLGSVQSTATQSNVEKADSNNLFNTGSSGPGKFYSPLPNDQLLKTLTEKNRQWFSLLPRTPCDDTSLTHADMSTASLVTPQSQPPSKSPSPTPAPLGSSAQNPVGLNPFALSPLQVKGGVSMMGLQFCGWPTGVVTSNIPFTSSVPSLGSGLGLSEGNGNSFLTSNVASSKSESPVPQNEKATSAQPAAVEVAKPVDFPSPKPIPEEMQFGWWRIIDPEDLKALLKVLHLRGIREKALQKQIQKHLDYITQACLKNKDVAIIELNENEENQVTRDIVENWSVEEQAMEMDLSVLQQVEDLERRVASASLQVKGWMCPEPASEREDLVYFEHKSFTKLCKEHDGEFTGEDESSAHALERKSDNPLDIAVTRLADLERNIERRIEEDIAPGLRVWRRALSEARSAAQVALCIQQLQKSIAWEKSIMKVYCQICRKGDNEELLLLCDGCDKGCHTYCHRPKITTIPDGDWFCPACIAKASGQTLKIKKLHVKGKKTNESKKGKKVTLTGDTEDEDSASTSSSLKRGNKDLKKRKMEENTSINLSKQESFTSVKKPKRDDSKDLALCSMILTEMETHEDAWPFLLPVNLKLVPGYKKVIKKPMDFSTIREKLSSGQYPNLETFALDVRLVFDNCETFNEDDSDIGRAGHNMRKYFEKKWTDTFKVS
#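 In this displacement format the biotinylated H3(5-23) peptide acetylated at Lys14 serves as ligand at 50 nM, with BAZ2B at 50 nM in PBS pH 7.4 containing 0.01% Tween-20. Donor and acceptor beads are 10 ug/mL final.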
# G9a block – inhibitors of human histone lysine methyltransferase G9a; G9a H3K9 monomethylation, AlphaScreen, 2 h; Potency, µM (doses to about 102 µM), without a hit: top-dose activity, negative = inhibition, hits mostly inhibitors; 350,000 tested, 8.8% active; AID 504332; also: % is scaled to controls: 0 for no effect and ±100 for the full control effect; nearly all actives have a fitted effect of over 75% in size
#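 Signal arises when biotinylated H3K9 peptide, once monomethylated, bridges streptavidin donor and antibody-captured acceptor beads. Enzyme at 20 nM was preincubated 15 min with test compounds; peptide 500 nM and SAM 20 uM then reacted for 2 h.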
# JMJD2A Tudor inh – JMJD2A Tudor domain (human) inhibition | O75164 | Potency, µM (top dose mostly 114 µM), for inactives: at the highest dose activity change, negative = inhibition, actives largely listed as inhibitors | AID 504339 | 390,000 tested, 4.4% active | AlphaScreen JMJD2A-Tudor / H3K4me3 peptide binding; also: % is scaled to controls: 0 for no effect and ±100 for the full control effect; nearly all actives have a fitted effect of over 50% in size
# Sfp inh – inhibitors of Bacillus subtilis Sfp phosphopantetheinyl transferase; Potency, µM, for inactives: largest response in the series, negative = inhibition, actives largely listed as inhibitors; Biochemical Sfp PPTase activity, qHTS; 310,000 tested, 3.5% active; Q9F4F7; AID 1490;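 also: the enzyme is Sfp with the accession as filed and its product quenches rhodamine fluorescence; 0% = enzyme reaction without inhibitor and -100% = no enzyme wells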
#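 Step 1, compound plus 15 nM Sfp-PPTase, 15 min, room temperature. Step 2, add rhodamine-CoA (5 uM) and BHQ-2-YbbR (12.5 uM). Step 3, read 525/598 nm fluorescence at 0 and 30 min.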
# L3MBTL1 block – L3MBTL1 (human) inhibition. Q9Y468. AID 485360. 230,000 tested, 0.66% active. Potency, µM (series often up to 57.1 µM), for the others: at the top dose activity, negative = inhibition, hits mostly inhibitors. AlphaScreen L3MBTL1–H3K9me1 peptide binding; also: % is scaled to controls: 0 for no effect and ±100 for the full control effect; nearly all actives have a fitted effect of over 60% in size
#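 Displacement of a biotinylated histone H3(1-15) peptide monomethylated at Lys9 (75 nM) from L3MBTL1 (50 nM) was measured by AlphaScreen after a 30 min room-temperature compound incubation; cefsulodin titration served as intraplate control.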
# The depositor's hits bear a star; ? = inconclusive; · = no result given; ! = not confirmed by another sample; [ ] = dose if it differs, or a comment. Rows were chosen to be rich in hits. Some 12% of all compounds tested hit in one or more screens of this group. Calls follow the shape of the dose curve; as a rule, active = well fitted curve in the direction sought with a large enough effect; inconclusive = small, poorly fitted or top-dose-only effect, or another doubt; inactive = no such curve, though single readings can be large; an effect the other way counts as inactive or inconclusive. Potency is read from the fitted curve at half-maximal effect.
SMILES,HP1b chromo inh,BAZ2B inh,G9a block,JMJD2A Tudor inh,Sfp inh,L3MBTL1 block
Cc1c(C(=O)NN)nn(-c2ccc(F)cc2)c(=O)c1C#N,43%,0%,-18%,-11%,6%,·
CC(=O)Nc1ccc(S(=O)(=O)NNC(=O)COc2ccc(Cl)cc2Cl)cc1,33%,-17%,50µM*,-17%,-12%,·
Cc1ccc(CNC(=O)CC(C)CC2=NS(=O)(=O)c3ccccc3N2)cc1 (stereo not drawn),19%,0%,8%[59 µM],-4%,·,·
COc1ccc(OCC(=O)NC(=S)Nc2ccc(S(=O)(=O)Nc3cc(OC)nc(OC)n3)cc2)cc1,15%,-25%,-50%[59 µM],-1%,1%,-4%
O=C(CSc1nc2ccccc2nc1Cc1ccc(Cl)cc1)N1CCc2ccccc21,26%[57 µM],5%,11%[59 µM],-2%,·,·
Cc1ccc(OCc2cc(=O)n3cc(C)sc3n2)c(C)c1,49%,-3%,10%[59 µM],6%,·,·
C#CCOCCOCCOCCNc1nc(N2CCN(C(=O)[C@H](CCCN=C(N)N)n3cc(C(N)[C@@H](C)CC)nn3)CC2)nc(N2CCN(C(=O)[C@H](CCCCN)n3cc([C@@H](N)[C@H](C)CC)nn3)CC2)n1 (stereo partly drawn),35%,·,·,-30%,·,-5%
CCOc1ccc(S(=O)(=O)Nc2cccc(-c3ccc(N4CCC(C)CC4)nn3)c2)cc1,-11%[57 µM],-10%,25µM*,-28%,·,·
CN1CCCCC1CCN1c2ccccc2Sc2ccc(S(C)=O)cc21 (stereo not drawn),14%,-21%,5.6µM*!,-20%,-13%,-11%
COc1ccc(C2=NO[C@@H]3[C@@H]4C[C@@H]([C@H]5C(=O)N(C)C(=O)[C@@H]45)[C@H]23)c(OC)c1,-1%,-1%,-1%,-17%,22%,7%
COc1cc(NC(=O)c2cnc3c(-c4ccc(F)cc4)c(C)nn3c2C)cc(OC)c1,31%,-4%,7%[59 µM],-19%,·,·
CC1CC(C)(C)NC(=S)N1CCC(=O)NCCc1ccc(Cl)cc1 (stereo not drawn),13%,-4%,50µM*,-15%,-4%,21%
CC(C)CCOc1ccc(C(=O)CCNC(C)C(=O)O)cc1 (stereo not drawn),·,-2%,5.6µM*,·,-10%,9%
Cc1ccc(NC(=S)Nn2cnnc2)cc1,-17%,?,2.8µM*,?,8.9µM*,-3%
COc1ccc(-c2noc(CSc3nnc(-c4ccncc4)n3-c3ccc(C)cc3)n2)cc1,-15%,-34%,-36%[59 µM],?,·,·
Cc1ccc(C)c(N2CCN(C(=O)Cn3ncc4c([nH]c5ccc(C)cc54)c3=O)CC2)c1,35%,-11%,71µM*,25%,25%,·
COc1ccccc1-c1cc(C(F)(F)F)nc(S(C)(=O)=O)n1,90%,-6%,?,-8%,0%,·
CCC(=O)NC(=S)Nc1ccc(NC(=O)COc2ccc(Cl)c(C)c2)cc1,9%,-31%,-3%[59 µM],-13%,-7%,4%
CS(=O)(=O)c1ccccc1C(=O)Nc1cc2c(cc1C(=O)O)OCCCO2,20%[57 µM],3%,50µM*,-30%,18%,·
CC(C)NC(=S)N/N=C/c1ccccc1[N+](=O)[O-],28%,-30%,1%,-19%,4%,·
O=C1OC(c2ccccc2)/C(=C(/O)c2ccc(Cl)cc2)C1=O (stereo not drawn),-6%,?,-4%[12.7 µM],25µM*,8%,·
O=C(O)c1ccccc1C(=O)NCC(O)c1ccccc1 (stereo not drawn),38%,1%,7.9µM*,-4%,13%,-3%
O=C(O)CCN1Cc2ccccc2C1=O,5%,?,50µM*,?,11%,-6%
Cc1nc(-c2ccc(C)c(N3CCN(C(=O)Nc4ccc(Br)cc4)CC3)c2)no1,21%[57 µM],1%,27%[59 µM],-20%,·,·
S=c1nn[nH]n1C12CC3CC(CC(C3)C1)C2,-5%,?,1.4µM*,50µM*,?,·
SMILES,HP1b chromo inh,BAZ2B inh,G9a block,JMJD2A Tudor inh,Sfp inh,L3MBTL1 block
CCNC(=S)NS(=O)(=O)c1ccccc1,-31%,?,28µM*,40µM*,79µM*,-4%
COc1ccc(-c2cn(-c3ccc(C)cc3)c(S(=O)(=O)CC(=O)Nc3ccc(F)cc3)n2)cc1,17%,?,?,?,·,·
COC(=O)C1=C[C@@H](C(=O)OC)[C@@H]2C3=C(C(=O)[C@@]2(C)NC(=O)c2ccccc2)[C@H](C)[C@@H]2C(=O)N(c4ccccc4)C(=O)[C@@H]2[C@@H]3C1,27%,·,·,-22%,2%,·
Cc1ccc(C)c(N2CCN(S(=O)(=O)c3c(C(=O)N4CCCCC4)c(C)n(C)c3C)CC2)c1,10%,?,79µM*,?,19%,·
COc1ccc(OC)c(Nc2nc(-c3sc(C)nc3C)cs2)c1,?,32µM*,50µM*,40µM*,?,-20%
CN(C)CCCOC(=O)COc1ccc(Br)cc1,25%,-5%,5%,-13%,10%,-4%
COC(=O)c1cc2sc(C)cc2n1Cc1nc(-c2cccc(Br)c2)oc1C,45%,3%,2%[59 µM],0%,·,·
COc1ccc(S(=O)(=O)N2CCCCCC2)cc1C(=O)N1CCN(c2ccc(F)cc2)CC1,15%,·,·,-25%,·,·
COc1cccc(OC)c1-c1nn2c(-c3ccco3)nnc2s1,31%,5%,35µM*,-2%,-21%,-17%
COCCCn1c(=O)c2sccc2n2c(CCCC(=O)Nc3cccc(OC)c3)nnc12,27%,-16%,-26%[59 µM],-12%,·,·
COc1cc(/C=N\Nc2nc(-c3ccc(C)cc3)c(NC(C)=O)s2)ccc1O,28µM*,40µM*,-120%[59 µM],-27%[11.4 µM],-21%,-12%
CCCOc1ccc(/C(O)=C2/C(=O)C(=O)N(CCCOC)C2c2ccncc2)cc1 (stereo not drawn),12%,-2%,-3%[12.7 µM],-34%,2%,6%
CCN(CC)CCn1c(=S)[nH]c2cc3c(cc2c1=O)OCO3,12%,-4%,45µM*,45µM*,79µM*,0%
Cc1cc2cc(CN(Cc3ccco3)C(=O)C3CCCCC3)c(=O)[nH]c2cc1C,28%,-2%,?,-11%,17%,3%
Cc1cccc(NC(=O)Cn2c(=O)n(CCc3ccccc3)c(=O)c3sc4ccccc4c32)c1,46%,-39%,36%[59 µM],-3%,·,·
Cc1ccc(NC(=O)CN(C)CC(=O)Nc2ccc(F)c(Cl)c2)cc1,?,50µM*,32µM*,14µM*,-22%,?
O=C(NCC(=O)N(c1ccc(F)cc1)C(C(=O)NC1CCCC1)c1ccncc1)c1ccco1 (stereo not drawn),19%,1%,-1%,-5%,5%,·
O=C(COc1ccc(Cl)cc1Br)NC1CC1,21%,8%,40%[12.7 µM],-5%,·,-1%
O=C(NC(=S)Nc1ccccc1N1CCCC1)c1ccccc1[N+](=O)[O-],?,?,?,-34%,16%,?
O=C(NCCNC1CCN(Cc2ccccc2)CC1)c1cccs1,·,?,1.8µM*,·,?,·
CCC1=C(OC(=O)N(CC)CC)N2C(=O)OC(=NCCOC)[C@]2(C)[C@H]2C1=CC[C@H]1C(=O)N(CC(=O)OC)C(=O)[C@H]12,·,·,·,·,5%,·
COc1ccc(/C=C2\SC(=S)N(CCC(=O)Nc3ccc(C(=O)O)cc3)C2=O)cc1,50µM*,35µM*,20%[0.501 µM],-101%,-3%,-4%[2.29 µM]

# Bioassay records (PubChem BioAssay)
